Results filed as inconclusive are left out. Activity calls are given as the source filed them. The calls were made as follows: active = hit-call score of the fitted dose curve at least 0.9, where 1 is the maximum; inconclusive = response in the unintended direction; inactive = score below 0.9.
Assays:
[1] = target: human Sirtuin 1 (SIRT1), SIRT1 (gene 23411) (UniProt Q96EB6); experiment: NVS_ENZ_hSIRT1: NovaScreen (NVS) Enzymatic Assay for human Sirtuin 1 (SIRT1) (AID 2283219)
Procedure, shortened: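 Cell-free recombinant SIRT1 with a fluorescent substrate; substrate and product separated by electrophoretic mobility shift and read by fluorescence intensity, 1 h after dosing. Primary screen at 25 uM in duplicate; hits re-run in concentration-response up to 50 uM, relative to DMSO.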

[2] = system: bovine Histamine 1 Receptor (H1), gene 281231; experiment: NVS_GPCR_bH1: NovaScreen (NVS) G Protein-Coupled Receptor Assay for bovine Histamine 1 Receptor (H1) (AID 2283246)
Procedure, shortened: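 Radioligand displacement on bovine cerebellar membranes, 1 h after dosing, filter-based scintillation read-out; loss of signal vs DMSO. Duplicate single-concentration screen at 25 uM, then concentration-response up to 50 uM for hits.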

[3] = target: human Sirtuin 3 (SIRT3), SIRT3 (gene 23410) (UniProt Q9NTG7); experiment: NVS_ENZ_hSIRT3: NovaScreen (NVS) Enzymatic Assay for human Sirtuin 3 (SIRT3) (AID 2283222)
human Sirtuin 3 (SIRT3), SIRT3 (gene 23410), sequence (Q9NTG7 whole entry, looked up): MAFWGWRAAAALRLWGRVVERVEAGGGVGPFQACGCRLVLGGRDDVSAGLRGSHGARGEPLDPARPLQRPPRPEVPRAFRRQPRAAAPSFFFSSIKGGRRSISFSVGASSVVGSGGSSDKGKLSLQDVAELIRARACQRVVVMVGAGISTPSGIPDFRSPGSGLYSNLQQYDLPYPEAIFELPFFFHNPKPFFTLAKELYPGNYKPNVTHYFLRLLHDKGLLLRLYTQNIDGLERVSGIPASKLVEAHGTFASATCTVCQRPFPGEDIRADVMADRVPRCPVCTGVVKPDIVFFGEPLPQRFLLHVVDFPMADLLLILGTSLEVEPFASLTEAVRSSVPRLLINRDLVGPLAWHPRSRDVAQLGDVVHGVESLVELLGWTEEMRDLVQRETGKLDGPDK
Procedure, shortened: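 Cell-free enzyme assay with recombinant protein and fluorescent substrate, product separated by electrophoretic mobility shift; read 1 hour after dosing. Screened in duplicate at 25 uM, then singleton concentration-response up to 50 uM; loss of signal versus DMSO.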

[4] = target: rabbit Imidazoline 2 Central (I2C), CKB (gene 100009085) (UniProt P00567); experiment: NVS_ENZ_rabI2C: NovaScreen (NVS) Enzymatic Assay for rabbit Imidazoline 2 Central (I2C) (AID 2283228)
rabbit Imidazoline 2 Central (I2C), CKB (gene 100009085), sequence (P00567 whole entry, looked up): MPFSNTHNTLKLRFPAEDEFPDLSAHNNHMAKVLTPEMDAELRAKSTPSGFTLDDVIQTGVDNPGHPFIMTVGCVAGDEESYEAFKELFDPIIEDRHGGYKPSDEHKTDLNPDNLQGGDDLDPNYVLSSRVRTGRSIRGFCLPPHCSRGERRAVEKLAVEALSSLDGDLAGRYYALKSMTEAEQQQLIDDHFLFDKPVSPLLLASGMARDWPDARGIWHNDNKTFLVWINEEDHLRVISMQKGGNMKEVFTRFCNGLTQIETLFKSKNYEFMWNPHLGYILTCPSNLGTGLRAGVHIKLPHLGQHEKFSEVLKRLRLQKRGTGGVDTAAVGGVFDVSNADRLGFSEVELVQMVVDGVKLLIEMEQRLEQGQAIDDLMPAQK
Procedure, shortened: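 Rabbit brain membranes, cell-free; readout by filter-based scintillation counting 1.5 hours after dosing, loss of signal vs DMSO. Initial duplicate test at 25 uM, then concentration-response with 50 uM top concentration.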

[5] = target: human Sirtuin 2 (SIRT2), SIRT2 (gene 22933) (UniProt Q8IXJ6); experiment: NVS_ENZ_hSIRT2: NovaScreen (NVS) Enzymatic Assay for human Sirtuin 2 (SIRT2) (AID 2283217)
Procedure, shortened: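 Cell-free recombinant human SIRT2, fluorescent substrate with product separated by electrophoretic mobility shift, 1 hr. Screened in duplicate at 25 uM; hits rerun singly in concentration-response up to 50 uM, relative to DMSO.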

[6] = target: sheep Cyclooxygenase-2 (Cox2), PTGS2 (gene 443460) (UniProt P79208); experiment: NVS_ENZ_oCOX2: NovaScreen (NVS) Enzymatic Assay for sheep Cyclooxygenase-2 (Cox2) (AID 2283231)
Procedure, shortened: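 Compounds were first run at 25 uM in duplicate against tissue-extracted ovine COX-2; those passing a preset inhibition threshold went to singleton concentration-response testing with a 50 uM maximum. Read-out: absorbance at 0.66 hour.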

[7] = target: rat Constitutive Nitric Oxide Synthase (CNOS), Nos1 (gene 24598) (UniProt P29476); experiment: NVS_ENZ_rCNOS: NovaScreen (NVS) Enzymatic Assay for rat Constitutive Nitric Oxide Synthase (CNOS) (AID 2283236)
Procedure, shortened: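 Enzyme activity in rat brain membrane preparation, read 1 h after dosing by filter-based radiometric scintillation counting. Primary screen in duplicate at 25 uM; actives (e.g., ≥30% inhibition) then run in concentration-response up to 50 uM.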

[8] = target: human SRC Proto-Oncogene, Non-receptor Tyrosine Kinase (SRC), SRC (gene 6714) (UniProt P12931); experiment: NVS_ENZ_hSRC: NovaScreen (NVS) Enzymatic Assay for human SRC Proto-Oncogene, Non-receptor Tyrosine Kinase (SRC) (AID 2283223)
Procedure, shortened: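 Cell-free kinase activity assay with fluorescent substrate, product separated by electrophoretic mobility shift, read 1 h after dosing. Duplicate single point at 25 uM, then concentration-response up to 50 uM; loss of signal versus DMSO.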

[9] = target: human Tropomyosin Receptor Kinase A (TRKA), NTRK1 (gene 4914) (UniProt P04629); experiment: NVS_ENZ_hTrkA: NovaScreen (NVS) Enzymatic Assay for human Tropomyosin Receptor Kinase A (TRKA) (AID 2283224)
Procedure, shortened: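 Recombinant human TrkA activity read after 1 h by fluorescence with electrophoretic mobility shift separating substrate and product. Primary screen in duplicate at 25 uM; actives were rerun in concentration-response up to 50 uM. Loss of signal versus DMSO.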

[10] = target: human Vascular Endothelial Growth Factor Receptor 1 (VEGFR1), FLT1 (gene 2321) (UniProt P17948); experiment: NVS_ENZ_hVEGFR1: NovaScreen (NVS) Enzymatic Assay for human Vascular Endothelial Growth Factor Receptor 1 (VEGFR1) (AID 2283226)
human Vascular Endothelial Growth Factor Receptor 1 (VEGFR1), FLT1 (gene 2321), sequence (P17948 whole entry, looked up): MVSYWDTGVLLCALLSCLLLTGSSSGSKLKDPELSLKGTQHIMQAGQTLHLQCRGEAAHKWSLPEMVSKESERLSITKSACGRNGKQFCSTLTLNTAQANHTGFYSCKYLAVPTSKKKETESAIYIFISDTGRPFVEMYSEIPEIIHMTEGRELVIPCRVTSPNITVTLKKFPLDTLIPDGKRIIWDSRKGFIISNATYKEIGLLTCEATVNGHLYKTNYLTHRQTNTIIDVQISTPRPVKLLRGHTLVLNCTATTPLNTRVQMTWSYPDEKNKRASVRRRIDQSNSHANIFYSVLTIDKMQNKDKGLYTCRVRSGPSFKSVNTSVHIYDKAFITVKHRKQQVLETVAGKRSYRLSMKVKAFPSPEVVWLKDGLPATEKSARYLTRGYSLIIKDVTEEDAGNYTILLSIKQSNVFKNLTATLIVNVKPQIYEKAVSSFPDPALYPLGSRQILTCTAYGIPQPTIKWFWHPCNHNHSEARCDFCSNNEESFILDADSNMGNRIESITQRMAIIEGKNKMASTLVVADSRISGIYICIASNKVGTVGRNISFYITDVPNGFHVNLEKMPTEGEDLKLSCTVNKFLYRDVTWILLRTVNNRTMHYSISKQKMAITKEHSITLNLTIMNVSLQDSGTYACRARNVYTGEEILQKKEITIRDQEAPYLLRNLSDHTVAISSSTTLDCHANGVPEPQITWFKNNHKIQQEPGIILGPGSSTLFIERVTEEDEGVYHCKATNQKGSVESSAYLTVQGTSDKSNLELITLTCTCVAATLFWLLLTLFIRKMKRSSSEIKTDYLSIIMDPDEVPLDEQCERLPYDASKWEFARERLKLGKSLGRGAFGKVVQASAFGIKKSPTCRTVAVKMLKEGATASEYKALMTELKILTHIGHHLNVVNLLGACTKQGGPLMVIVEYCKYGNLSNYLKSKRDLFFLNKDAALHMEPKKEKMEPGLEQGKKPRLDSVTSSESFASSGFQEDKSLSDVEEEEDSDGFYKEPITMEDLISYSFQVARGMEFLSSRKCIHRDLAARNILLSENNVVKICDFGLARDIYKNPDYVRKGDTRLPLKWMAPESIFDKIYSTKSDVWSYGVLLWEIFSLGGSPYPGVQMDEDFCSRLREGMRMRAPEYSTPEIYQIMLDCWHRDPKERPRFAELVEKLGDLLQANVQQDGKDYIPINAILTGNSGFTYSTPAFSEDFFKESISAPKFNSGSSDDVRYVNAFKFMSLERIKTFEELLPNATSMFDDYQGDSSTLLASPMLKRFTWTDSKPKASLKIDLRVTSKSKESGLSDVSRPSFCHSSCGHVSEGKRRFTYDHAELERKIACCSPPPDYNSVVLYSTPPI
Procedure, shortened: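 Cell-free assay of recombinant human VEGFR1 kinase with substrate, measured 1 h after dosing; fluorescence with electrophoretic mobility-shift separation of substrate and product, referenced to DMSO; primary screen at 25 uM in duplicate, actives then run in concentration series.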

[11] = target: human Vascular Endothelial Growth Factor Receptor 3 (VEGFR3), FLT4 (gene 2324) (UniProt P35916); experiment: NVS_ENZ_hVEGFR3: NovaScreen (NVS) Enzymatic Assay for human Vascular Endothelial Growth Factor Receptor 3 (VEGFR3) (AID 2283229)
Procedure, shortened: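 Cell-free recombinant VEGFR3 kinase reaction with fluorescent substrate, read 1 h after dosing by electrophoretic mobility shift separation of substrate and product. Single-concentration duplicate screen at 25 uM, then concentration-response up to 50 uM; loss of activity versus DMSO.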

[12] = target: human Vascular Endothelial Growth Factor Receptor 2 (VEGFR2), KDR (gene 3791) (UniProt P35968); experiment: NVS_ENZ_hVEGFR2: NovaScreen (NVS) Enzymatic Assay for human Vascular Endothelial Growth Factor Receptor 2 (VEGFR2) (AID 2283230)
human Vascular Endothelial Growth Factor Receptor 2 (VEGFR2), KDR (gene 3791), sequence (P35968 whole entry, looked up): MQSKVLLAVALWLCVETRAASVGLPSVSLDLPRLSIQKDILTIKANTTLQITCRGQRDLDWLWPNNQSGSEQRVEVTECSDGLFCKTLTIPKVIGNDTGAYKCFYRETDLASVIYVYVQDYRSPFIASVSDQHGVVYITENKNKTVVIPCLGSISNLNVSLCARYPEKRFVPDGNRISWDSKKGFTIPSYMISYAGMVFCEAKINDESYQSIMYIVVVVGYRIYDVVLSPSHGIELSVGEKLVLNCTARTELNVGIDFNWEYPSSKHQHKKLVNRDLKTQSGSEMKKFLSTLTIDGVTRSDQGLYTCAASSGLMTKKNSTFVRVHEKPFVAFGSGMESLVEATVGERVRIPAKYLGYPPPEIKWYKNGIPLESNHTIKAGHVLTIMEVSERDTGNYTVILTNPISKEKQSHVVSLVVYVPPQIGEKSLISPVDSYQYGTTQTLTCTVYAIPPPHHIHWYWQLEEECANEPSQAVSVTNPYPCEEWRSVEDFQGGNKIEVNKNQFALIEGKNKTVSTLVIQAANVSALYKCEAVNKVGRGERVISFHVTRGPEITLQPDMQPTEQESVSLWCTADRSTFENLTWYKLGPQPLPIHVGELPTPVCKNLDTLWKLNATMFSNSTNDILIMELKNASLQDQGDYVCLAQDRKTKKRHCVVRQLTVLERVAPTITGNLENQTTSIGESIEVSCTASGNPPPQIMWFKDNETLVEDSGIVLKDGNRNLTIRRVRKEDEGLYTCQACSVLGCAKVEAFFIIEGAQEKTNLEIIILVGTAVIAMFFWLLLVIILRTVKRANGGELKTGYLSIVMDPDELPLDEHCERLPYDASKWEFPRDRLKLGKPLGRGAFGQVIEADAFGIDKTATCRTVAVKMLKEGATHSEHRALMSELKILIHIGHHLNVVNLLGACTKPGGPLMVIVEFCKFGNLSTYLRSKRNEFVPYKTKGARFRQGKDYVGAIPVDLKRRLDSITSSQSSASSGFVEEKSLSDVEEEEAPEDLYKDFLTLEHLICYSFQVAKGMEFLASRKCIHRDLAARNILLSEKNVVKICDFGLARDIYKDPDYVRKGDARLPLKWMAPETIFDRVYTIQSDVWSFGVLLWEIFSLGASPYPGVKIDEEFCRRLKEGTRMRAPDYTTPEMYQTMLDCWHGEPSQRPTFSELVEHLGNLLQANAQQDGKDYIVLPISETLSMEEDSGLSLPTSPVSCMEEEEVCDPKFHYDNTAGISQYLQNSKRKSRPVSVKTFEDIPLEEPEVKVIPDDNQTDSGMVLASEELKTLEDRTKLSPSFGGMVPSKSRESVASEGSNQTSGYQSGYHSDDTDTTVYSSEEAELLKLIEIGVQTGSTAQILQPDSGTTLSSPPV
Procedure, shortened: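 Cell-free recombinant VEGFR2 kinase, fluorescent substrate with electrophoretic mobility-shift separation; read 1 h after dosing. Screened at 25 uM in duplicate, hits to concentration-response up to 50 uM; loss-of-signal versus DMSO.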

[13] = target: rat Catechol-O-Methyl Transferase (COMT), Comt (gene 24267) (UniProt P22734); experiment: NVS_ENZ_rCOMT: NovaScreen (NVS) Enzymatic Assay for rat Catechol-O-Methyl Transferase (COMT) (AID 2283235)
Procedure, shortened: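 Cell-free enzyme activity with protein extracted from rat dorsal striatum, measured by HPLC with absorbance detection. Compounds screened at 25 uM in duplicate; actives then run in concentration-response up to 50 uM, loss of signal versus DMSO.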

[14] = target: sheep Cyclooxygenase-1 (Cox1), PTGS1 (gene 443551) (UniProt P05979); experiment: NVS_ENZ_oCOX1: NovaScreen (NVS) Enzymatic Assay for sheep Cyclooxygenase-1 (Cox1) (AID 2283239);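 also: actives reduce cyclooxygenase activity so potencies are for inhibitors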
sheep Cyclooxygenase-1 (Cox1), PTGS1 (gene 443551), sequence (P05979 whole entry, looked up): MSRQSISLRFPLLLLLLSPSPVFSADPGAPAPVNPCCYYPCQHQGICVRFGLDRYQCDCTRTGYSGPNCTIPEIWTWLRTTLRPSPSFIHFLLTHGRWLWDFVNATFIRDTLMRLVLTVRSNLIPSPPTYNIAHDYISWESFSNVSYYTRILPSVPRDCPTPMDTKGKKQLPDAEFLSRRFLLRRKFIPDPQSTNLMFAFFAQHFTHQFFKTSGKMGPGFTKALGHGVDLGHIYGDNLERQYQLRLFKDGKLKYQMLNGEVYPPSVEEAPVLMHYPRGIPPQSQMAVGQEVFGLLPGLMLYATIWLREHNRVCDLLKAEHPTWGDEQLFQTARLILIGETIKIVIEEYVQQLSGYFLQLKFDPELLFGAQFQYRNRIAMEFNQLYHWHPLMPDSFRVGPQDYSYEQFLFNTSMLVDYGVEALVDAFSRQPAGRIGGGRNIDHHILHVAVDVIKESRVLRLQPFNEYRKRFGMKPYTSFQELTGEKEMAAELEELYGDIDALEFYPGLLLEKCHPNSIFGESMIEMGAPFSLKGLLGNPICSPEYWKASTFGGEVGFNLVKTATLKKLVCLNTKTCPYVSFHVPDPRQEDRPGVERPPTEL
Procedure, shortened: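 Ovine seminal vesicle extract; absorbance (colorimetric) enzyme read-out at 0.66 h post-dose. Primary: single conc 25 uM, duplicate. Follow-up: concentration series on actives. Activity = signal loss vs DMSO baseline.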

[15] = target: Adenosine receptor A1 (Bos taurus) (UniProt P28190); experiment: NVS_GPCR_bAdoR_NonSelective: NovaScreen (NVS) G Protein-Coupled Receptor Assay for bovine Adenosine Receptor (AdoR), Non-selective Binding (AID 2283244)
Procedure, shortened: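 Bovine striatal membranes, radioligand displacement binding, 1 h after dosing, filter-based scintillation counting. Screened in duplicate at 25 uM, then concentration-response up to 50 uM; loss of specific binding relative to DMSO.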

[16] = system: guinea pig Leukotriene B4 Receptor (LTB4), gene 100379538; experiment: NVS_GPCR_gLTB4: NovaScreen (NVS) G Protein-Coupled Receptor Assay for guinea pig Leukotriene B4 Receptor (LTB4) (AID 2283247)
Procedure, shortened: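 Radioligand displacement on guinea pig spleen membranes, filter-based scintillation counting 2 h after dosing. Primary duplicate single point at 25 uM; hits over threshold (e.g. 30% inhibition) run in concentration-response up to 50 uM, DMSO baseline.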

[17] = target: human Protein Tyrosine Phosphatase Receptor Type M (PTPRM), PTPRM (gene 5797) (UniProt P28827); experiment: NVS_ENZ_hPTPRM: NovaScreen (NVS) Enzymatic Assay for human Protein Tyrosine Phosphatase Receptor Type M (PTPRM) (AID 2283215)
Procedure, shortened: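 Cell-free recombinant PTPRM with fluorogenic substrate; product separated from substrate by electrophoretic mobility shift and read by fluorescence, 1.33 h after dosing. Primary screen single concentration (25 uM) in duplicate; actives retested in concentration series; loss of signal versus DMSO.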

[18] = system: bovine Angiotensin II Receptor Type 2 (AT2), gene 407157; experiment: NVS_GPCR_bAT2: NovaScreen (NVS) G Protein-Coupled Receptor Assay for bovine Angiotensin II Receptor Type 2 (AT2) (AID 2283240)
Procedure, shortened: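 Radioligand displacement on bovine cerebellar membranes, 1 hour incubation, filter-based scintillation counting; loss of signal vs DMSO. Duplicate single-point screen at 25 uM, then concentration-response to 50 uM maximum.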

[19] = target: bovine Dopamine Receptor (DR), Non-selective Binding, DRD1 (gene 281125) (UniProt Q95136); experiment: NVS_GPCR_bDR_NonSelective: NovaScreen (NVS) G Protein-Coupled Receptor Assay for bovine Dopamine Receptor (DR), Non-selective Binding (AID 2283241)
Procedure, shortened: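 Bovine striatal membranes; radioligand displacement read by filtration and scintillation counting 1 h after dosing, loss of signal vs DMSO. Screened in duplicate at 25 uM, then concentration-response for hits.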

human Sirtuin 1 (SIRT1), SIRT1 (gene 23411), sequence (Q96EB6 whole entry, looked up): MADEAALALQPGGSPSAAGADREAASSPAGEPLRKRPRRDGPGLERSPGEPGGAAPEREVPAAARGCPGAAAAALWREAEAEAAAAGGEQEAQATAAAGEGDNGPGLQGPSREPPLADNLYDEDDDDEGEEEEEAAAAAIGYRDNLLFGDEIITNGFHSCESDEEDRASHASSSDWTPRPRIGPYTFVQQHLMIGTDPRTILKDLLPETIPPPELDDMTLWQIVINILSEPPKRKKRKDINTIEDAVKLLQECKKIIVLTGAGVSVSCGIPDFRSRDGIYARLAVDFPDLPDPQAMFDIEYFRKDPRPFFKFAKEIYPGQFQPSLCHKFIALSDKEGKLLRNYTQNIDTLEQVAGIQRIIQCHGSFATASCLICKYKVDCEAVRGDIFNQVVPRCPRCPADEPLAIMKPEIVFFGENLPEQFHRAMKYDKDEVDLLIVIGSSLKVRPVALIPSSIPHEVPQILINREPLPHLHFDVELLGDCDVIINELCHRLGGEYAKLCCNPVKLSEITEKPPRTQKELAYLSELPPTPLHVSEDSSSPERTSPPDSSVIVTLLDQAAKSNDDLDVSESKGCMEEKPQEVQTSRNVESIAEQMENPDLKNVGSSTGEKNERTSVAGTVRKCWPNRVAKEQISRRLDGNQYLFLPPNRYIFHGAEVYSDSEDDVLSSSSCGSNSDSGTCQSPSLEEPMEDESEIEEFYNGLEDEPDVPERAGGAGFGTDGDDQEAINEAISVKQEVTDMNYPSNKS

Cc1ccc(C(C)C)c(O)c1
outcome [1]: inactive | outcome [2]: inactive

CC1(C)CC(N=C=O)CC(C)(CN=C=O)C1 (stereo not drawn)
outcome [3]: inactive

Cc1cccc(Nc2cc(Cl)nc(SCC(=O)O)n2)c1C
outcome [1]: inactive | outcome [3]: inactive

NCC1(Cc2noc(=O)[nH]2)CCCCC1
outcome [1]: inactive

O=C(N[C@@H](Cc1ccccc1)[C@@H](O)C(=O)N1C[C@@H](O)[C@@H](O)C1)c1cc2cc(Cl)ccc2[nH]1
outcome [4]: inactive

C=CCOC(=O)c1ccccc1C(=O)OCC=C
outcome [5]: inactive | AC50 [6]: 5.13 µM (active)

CC(=O)C(C)=CC1C(C)=CCCC1(C)C (stereo not drawn)
outcome [1]: inactive

CCCCCCCC=O
outcome [1]: inactive

CC(C)c1ccc(C(=O)N=C(N)N)cc1S(C)(=O)=O
outcome [5]: inactive | outcome [3]: inactive | outcome [7]: inactive

CC1(C)NC(=O)NC1=O
outcome [8]: inactive

CCCc1cc(=O)[nH]c(=S)[nH]1
outcome [8]: inactive

Cc1cccc([N+](=O)[O-])c1C
outcome [1]: inactive

Cc1nc(-c2ccc3c(c2)CCN(CCC2CCC(NC(=O)/C=C/c4ccc(F)cc4)CC2)CC3)no1 (stereo not drawn)
outcome [5]: inactive | outcome [1]: inactive | outcome [3]: inactive

CC1=C(/C=C/C(C)=C/C=C/C(C)=C/CO)C(C)(C)CCC1
outcome [1]: inactive | outcome [9]: inactive | outcome [10]: inactive | outcome [11]: inactive | outcome [12]: inactive | AC50 [6]: 15.5 µM (active) | outcome [13]: inactive | AC50 [14]: 17.9 µM (active)

FC(F)(F)C(F)(F)C(F)(F)C(F)(F)C(F)(F)C(F)(F)CCI
outcome [9]: inactive | outcome [10]: inactive | outcome [7]: inactive

c1cc(-c2ccncc2)ccn1
outcome [1]: inactive

Cc1cc(NC(=O)C(=O)O)cc(C)c1Oc1ccc(O)c2c1CCC2
AC50 [1]: 25 µM (active)

CCCCCCCCCCC
outcome [10]: inactive

CN1CCN(Cc2cc(-c3ccc4[nH]c(=O)oc4c3)co2)[C@@H](c2ccc(F)cc2)C1
AC50 [4]: 22 µM (active)

CCc1c(C(=O)NN2CCCCC2)nn(-c2ccc(Cl)cc2Cl)c1-c1ccc(Br)cc1
outcome [10]: inactive | outcome [12]: inactive | outcome [15]: inactive

Cc1oc(-c2ccccc2)nc1CCOc1cccc2c1ccn2CCC(=O)O
outcome [8]: inactive | outcome [10]: inactive | outcome [12]: inactive | AC50 [16]: 4.96 µM (active)

CCOc1ccc2c(c1)C(C)=CC(C)(C)N2
outcome [4]: inactive | outcome [7]: inactive

O=C(OCCCCCOC(=O)c1ccccc1)c1ccccc1
outcome [17]: inactive | outcome [1]: inactive | outcome [8]: inactive | outcome [12]: inactive

Cc1c(C(=O)O)c(O)cc2c1C(=O)c1c(O)c([C@@H]3O[C@H](CO)[C@@H](O)[C@H](O)[C@H]3O)c(O)c(O)c1C2=O
outcome [1]: inactive

COc1cc(-c2nc(NC(=O)c3cc4cc(C)cc(C)c4n3CC(=O)O)sc2CCC2CCCCC2)c(OC)cc1Cl
AC50 [3]: 30.3 µM (active) | AC50 [12]: 7.16 µM (active) | AC50 [14]: 4 µM (active) | AC50 [18]: 29.4 µM (active)

NCCO
outcome [1]: inactive | outcome [8]: inactive | outcome [10]: inactive | outcome [11]: inactive | outcome [12]: inactive

CCCCc1ccc2c(n1)[C@@H](c1ccc(OC)cc1C[C@H](C)C(=O)O)[C@H](C(=O)O)[C@H]2c1ccc2c(c1)OCO2
outcome [10]: inactive

CCOC(=O)CCC(=O)OCC
outcome [4]: inactive

Nc1ccccc1N
outcome [4]: inactive | AC50 [6]: 14.9 µM (active) | outcome [14]: inactive | AC50 [15]: 9.16 µM (active)

NC(=O)Cn1c(=O)cc(CCN2CCN(c3nccc4sccc34)CC2)c2ccc(F)cc21
outcome [4]: inactive | AC50 [19]: 1.26 µM (active) | AC50 [2]: 0.777 µM (active)

Oc1ccc2c(c1)OC[C@@H](N1CCC(O)(c3ccc(F)cc3)CC1)[C@H]2O
outcome [4]: inactive

O=c1c(O)c(-c2ccc(O)c(O)c2)oc2cc(O)cc(O)c12
AC50 [13]: 12.4 µM (active)

CCCCC(CC)COC(=O)CC(C(=O)OCC(CC)CCCC)S(=O)(=O)O (stereo not drawn)
AC50 [18]: 19.1 µM (active)

C1CCC(SSC2CCCCC2)CC1
outcome [19]: inactive

Nc1ccc2c(c1)C(=O)c1ccccc1C2=O
outcome [2]: inactive

C[C@]12C=CC(=O)C=C1CC[C@@H]1[C@@H]2C(=O)C[C@@]2(C)[C@H]1CC[C@]2(O)C(=O)CO
outcome [2]: inactive
